Source: PubChem BioAssay AID1865 (National Center for Advancing Translational Sciences (NCATS), 2009)
Out of some 280,000 compounds screened, about 540 (0.19%) were called active. Roughly 2% stayed inconclusive and do not appear here. Calls follow the shape of the dose curve; as a rule, active = well fitted activation curve with a large enough effect; inconclusive = small, poorly fitted or top-dose-only effect; inactive = flat fitted curve, though single readings scatter. What follows is part of a selection rich in actives, with near analogues and random picks from the rest.

Test: Quantitative High-Throughput Screen for Regulators of Epigenetic Control; also: nearly all actives have a fitted effect of over 60% in size; as to GFP activation: % of control where 0% means no effect
Conditions: murine LDR cells, GFP reporter derepression, 30 h; series mostly up to 53.9 µM; GFP activation: at the top concentration
Text: NIH Molecular Libraries Screening Centers Network [MLPCN] NIH Chemical Genomics Center [NCGC] MLSCN Grant: 1 X01 MH079860-01 Assay Provider: Elisabeth D. Martinez, University of Texas SW Medical Center NCGC Assay Overview: The Locus Derepression (LDR) assay detects the derepression or induction of a GFP reporter that is stably integrated in a genomic region of murine cells that is presumably silenced. Transcription of the GFP reporter is controlled by a CMV promoter, which normally is constitutively active. However, this cell line, termed LDR, was selected for lack of constitutive production of GFP. GFP production can be induced by incubating the cells with histone deacetylase or DNA methyltransferase inhibitors (Martinez et al., 2006). Compounds that derepress or induce this reporter locus are identified by enumerating GFP positive cells using a laser-scanning microplate cytometer (Auld et al., 2006). This assay was screened against the MLSMR earlier (AID 597; (Johnson et al., 2008) and has been rescreened here against the expanded collection.
NCGC Assay Protocol Summary: Three hundred LDR cells in 5 uL per well were dispensed into black, clear-bottom 1536-well plates. Twenty-three nL compound was transferred to the assay plate and cells were incubated 30 hours at 37 C. Medium was removed, cells were washed two times with PBS, and GFP-positive cells were enumerated as fluorescent objects between the sizes of 20 to 120 um width and depth using an Acumen Explorer. References Auld, DS, Johnson, RL, Zhang, YQ, Veith, H, Jadhav, A, Yasgar, A, Simeonov, A, Zheng, W, Martinez, ED, Westwick, JK, Austin, CP, Inglese, J (2006). Fluorescent protein-based cellular assays analyzed by laser-scanning microplate cytometry in 1536-well plate format. Methods Enzymol 414: 566-89. Johnson, RL, Huang, W, Jadhav, A, Austin, CP, Inglese, J, Martinez, ED (2008). A quantitative high-throughput screen identifies potential epigenetic modulators of gene expression. Anal Biochem 375: 237-48. Martinez, ED, Dull, AB, Beutler, JA, Hager, GL (2006). High-content fluorescence-based screening for epigenetic modulators. Methods Enzymol 414: 21-36.
Potency is read from the fitted curve at half-maximal effect.

Question: Which “GFP activation” value does the source give for Cc1ccc2nc(-c3ccncc3)cc(C(=O)Nc3ccc4c(c3)OCCO4)c2c1 here?
Answer: The value was 2.23% (inactive).

Question: With CSc1ccc(C2c3c(oc4ccccc4c3=O)C(=O)N2CCCN2CCOCC2)cc1 (configuration not stated) as the compound, how does the “GFP activation” value read?
Answer: The value was -0.962% (inactive).

Question: With COc1ccc(CCn2cc3c(c2-c2ccc(Br)cc2)c(=O)n(C)c(=O)n3C)cc1OC as the compound, how does the “GFP activation” value read?
Answer: Its value is -2.56% (inactive).

Question: Which “GFP activation” value does the source give for CCOC(=O)CC1C(=O)NCCN1C(=O)COc1ccc(Br)cc1C (configuration not stated) here?
Answer: Its value is -3.32% (inactive).

Question: With CCOC(=O)c1cccc(NC(=O)Cn2cnc3nc4c(cc3c2=O)CCCC4)c1 as the compound, how does the “GFP activation” value read?
Answer: The value was -1.69% (inactive).

Question: For CCOC(=O)CC1C(=O)NCCN1c1nc2c(C)cccn2c(=O)c1/C=C1\SC(=S)N(C(C)CC)C1=O (configuration not stated), which Potency is on record?
Answer: Its Potency is 7.08 µM (active).

Question: With O=C(/C=C/c1ccccc1)Nc1cc(-c2nc3cc(Cl)ccc3o2)ccc1Cl as the compound, how does the “GFP activation” value read?
Answer: Its value is 1.08% (inactive).

Question: Which “GFP activation” value does the source give for Cc1c(CNC(C)c2ccccc2)c(C(=O)O)c(C)n1Cc1c(F)cccc1Cl (configuration not stated) here?
Answer: The value was 0.98% (inactive).

Question: Which “GFP activation” value does the source give for CCCn1c2ccccc2c2cnn(CC(=O)NCCCOC(C)C)c(=O)c21 here?
Answer: Its value is 0% (inactive).

Question: With Cc1ccc(NC(=O)c2cc(S(=O)(=O)NCCC3=CCCCC3)ccc2F)cc1C as the compound, how does the “GFP activation” value read?
Answer: The value was -1.18% (inactive).

Question: With CCOC(=O)C1CCCN(S(=O)(=O)c2cc(-c3cc(C)no3)ccc2OC)C1 (configuration not stated) as the compound, how does the “GFP activation” value read?
Answer: The value was -1.08% (inactive).

Question: With COc1cccc(C(=O)NC2(C(F)(F)F)C(=O)Nc3c2c(=O)[nH]c(=O)n3-c2ccc(C)cc2)c1 (configuration not stated) as the compound, how does the “GFP activation” value read?
Answer: The value was 0% (inactive).

Question: Which “GFP activation” value does the source give for C/[N+]([O-])=C\c1ccc([N+](=O)[O-])o1 here?
Answer: The value was 0.0128% (inactive).

Question: With COc1cccc(CNC(=O)C(=O)NCC(c2cccs2)S(=O)(=O)c2ccccc2)c1 (configuration not stated) as the compound, how does the “GFP activation” value read?
Answer: Its value is 4.17% (inactive).

Question: For O=C(CN1C2=NCCN2c2ccccc21)c1cccs1, which “GFP activation” value is on record?
Answer: The value was 0% (inactive).

Question: With Cc1ccc(Nc2c(-c3ccc(N(C)C)cc3)nc3nc[nH]n23)cc1 as the compound, how does the “GFP activation” value read?
Answer: The value was -0.937% (inactive).

Question: With Cc1cccc(C(=O)Nc2ccc(S(=O)(=O)N3CCCCC3c3cccnc3)cc2)c1 (configuration not stated) as the compound, how does the “GFP activation” value read?
Answer: The value was 0% (inactive).

Question: With Cc1ccc2nc(/C(C#N)=C/c3ccccc3F)[nH]c2c1 as the compound, how does the “GFP activation” value read?
Answer: Its value is -1.59% (inactive).

Question: Which “GFP activation” value does the source give for COc1ccc(OCc2cn3c(C)cc(C)nc3n2)cc1 here?
Answer: Its value is -0.866% (inactive).

Question: For CC1Cc2cc(S(=O)(=O)CCC(=O)Nc3ccc(F)c(Cl)c3)ccc2N1C(=O)C1CC1 (configuration not stated), which “GFP activation” value is on record?
Answer: The value was -0.364% (inactive).

Question: Which “GFP activation” value does the source give for NNC(=O)c1oc2nc(-c3ccccc3)cc(-c3ccco3)c2c1N here?
Answer: Its value is 0.0322% (inactive).

Question: For Cc1oc(-c2ccccc2F)nc1CN1CCC(C(=O)NCCc2ccc(Cl)cc2)CC1, which “GFP activation” value is on record?
Answer: The value was -1.11% (inactive).

Question: With COC(=O)c1scc(-c2ccc(C)cc2)c1S(=O)(=O)Nc1cc(Cl)c(OC)cc1OC as the compound, how does the “GFP activation” value read?
Answer: Its value is 0% (inactive).

Question: With COc1ccc(Br)cc1/C=N/n1c(C)nnc1C as the compound, how does the “GFP activation” value read?
Answer: The value was 4.97% (inactive).

Question: With COc1cc2c(cc1OC)C(COc1ccc(F)cc1)N(C(=O)c1ccccc1F)CC2 (configuration not stated) as the compound, how does the “GFP activation” value read?
Answer: The value was 1.18% (inactive).

Question: For CCCCCCc1cc2cc(-c3nnc(-c4ccccc4)o3)c(=O)oc2cc1O, which Potency is on record?
Answer: The Potency was 1.78 µM (active).

Question: Which “GFP activation” value does the source give for O=C(NCc1ccc2c(c1)CCN2C(=O)c1ccccc1)c1ccccc1 here?
Answer: The value was -0.465% (inactive).

Question: With CCN1CCN(CCCNC(=O)c2cnn(-c3ccc(C)cc3C)c2C2CCN(C(=O)OC(C)(C)C)CC2)CC1 as the compound, how does the “GFP activation” value read?
Answer: Its value is 0% (inactive).

Question: With CCN1CCN(c2ncnc3c2cnn3-c2ccc(C)c(C)c2)CC1 as the compound, how does the “GFP activation” value read?
Answer: Its value is 0% (inactive).

Question: For O=c1nc2s/c(=C\c3ccco3)c(=O)n2nc1Cc1ccccc1, which “GFP activation” value is on record?
Answer: The value was -0.952% (inactive).

Question: With CCOc1ccc(NC(=O)c2cc3c(=O)n(Cc4cccs4)ccc3nc2C)cc1 as the compound, how does the “GFP activation” value read?
Answer: Its value is 0% (inactive).

Question: Which “GFP activation” value does the source give for Cc1ccc(SCC(=O)Nc2ccc3oc(-c4ccccc4F)nc3c2)cc1 here?
Answer: Its value is 16.1% (inactive).

Question: With CCc1cc2c(cc(C(=O)OC)n2Cc2nc(-c3ccc(C)cc3)oc2C)s1 as the compound, how does the “GFP activation” value read?
Answer: The value was 2.7% (inactive).

Question: With COc1cc(N2CCCC2)c(OC)cc1/C=C(/C#N)c1cccc(Br)c1 as the compound, how does the Potency read?
Answer: Its Potency is 3.55 µM (active).

Question: For Cc1ccc(C)c(N2CCN(C(=O)Cn3nc(C)c4sc5ccccc5c4c3=O)CC2)c1, which “GFP activation” value is on record?
Answer: The value was -2.4% (inactive).

Question: Which “GFP activation” value does the source give for Cc1noc2ncnc(NCc3ccccc3Cl)c12 here?
Answer: Its value is 0% (inactive).

Question: With Cc1cccc2c1-c1sc(C(=O)Nc3ccc(F)cc3F)cc1CO2 as the compound, how does the “GFP activation” value read?
Answer: The value was 0% (inactive).

Question: Which “GFP activation” value does the source give for O=C(NC1CCN(Cc2ccccc2)CC1)c1ccc(Cn2c(=O)c3ccccc3n(Cc3cccc(F)c3)c2=O)cc1 here?
Answer: The value was -0.885% (inactive).

Question: With CCOC(=O)c1ccc(NC(=O)CSc2nc3c([nH]c4ccccc43)c(=O)n2C)cc1 as the compound, how does the “GFP activation” value read?
Answer: Its value is 11.1% (inactive).

Question: For COc1ccc(CCNC(=O)CCCn2c(=O)c3ccccc3n(Cc3ccc(C)cc3)c2=O)cc1OC, which “GFP activation” value is on record?
Answer: The value was 0% (inactive).

Question: Which “GFP activation” value does the source give for O=C1NCC(=O)N(Cc2ccccc2)/C1=C/c1ccccc1 here?
Answer: The value was -0.292% (inactive).

Question: Which “GFP activation” value does the source give for Fc1ccc(Nc2nc(SCc3ccccc3Cl)nc3ccccc23)cc1 here?
Answer: The value was 0% (inactive).

Question: With Cc1ccc(-c2cnc(NCc3ccc(C(C)C)cc3)n2C)cc1 as the compound, how does the “GFP activation” value read?
Answer: Its value is -0.242% (inactive).

Question: For CCOC(=O)C(=CNc1cccc(C)n1)C(=O)OCC, which “GFP activation” value is on record?
Answer: The value was 2.11% (inactive).

Question: With OCc1cnc(SCc2ccc(F)cc2)n1Cc1ccc(F)cc1 as the compound, how does the “GFP activation” value read?
Answer: Its value is 0.584% (inactive).

Question: Which “GFP activation” value does the source give for CCC(C(=O)Nc1cccc(Cl)c1C)n1nc(-c2ccc(C)cc2)ccc1=O (configuration not stated) here?
Answer: The value was -5.49% (inactive).

Question: Which Potency does the source give for Cc1ccc(/C=N/NC(=S)Nc2cccc(S(=O)(=O)N(C)C)c2)o1 here?
Answer: Its Potency is 3.98 µM (active).
